Our source for the growth inhibition values is PubChem BioAssay (NCI).

Molecules are shown by their SMILES. About 79,000 compounds went through this panel and 15% of them were active in at least one assay; those are over-represented in the sample as a whole. Values without a mark were called inactive. Cut-off read from the data, not from the text of the source: active = growth inhibition above about 70%; inactive = the rest.

This test in a line: NCI Yeast Anticancer Drug Screen. Data for the rad50 strain (AID 155).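 Note: 0% = growth of vehicle-only cultures of the same strain.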 To be noted: S. cerevisiae rad50 strain growth inhibition; at 50.0 µM; stronger effect = higher value. The essentials: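 Inhibition values express reduced yeast growth in compound-treated cultures relative to vehicle-treated controls.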
For the molecule `C=C1C(=O)C2CCC1C2` (stereo not given), the growth inhibition is 32.4%.
To `Nc1nnc2cc(F)ccc2n1` belongs -18%; to `COC1(OC)C2(Cl)C(Cl)=C(Cl)C1(Cl)C1COCC12` (stereo not given), -48%.
The figure for `O=C(Nc1c(Cl)cc(Cl)cc1Cl)ON=C1CCCCC1` is 1.2%; for `NNC(=O)N/N=C1\C(=O)N(c2nccs2)C(=O)C(=O)C1c1nc2ccccc2s1` (stereo not given) it is -26.1%.
To `CCCC(=O)CC(=O)c1ccccc1` belongs 7.75%.
Regarding `COc1ccc(C2CC(c3ccccc3)=Nc3ccccc3S2)cc1` (stereo not given), the growth inhibition was -12.1%.
The figure for `CC1(C)CCC(C)(C)NC(=S)N1` is 13.3%; for `O=C1C=C[C@H](O)[C@@]2(CO)O[C@@H]12` it is 5.85%.
The figure for `CC(=O)c1cccc(NS(=O)(=O)c2ccc(C)cc2)c1` is -4.85%.
The figure for `C[n+]1cc2cc3c(cc2c2ccccc21)OCO3` is 23.5%; for `O=C1C=Cc2ccccc2/C1=C/c1[nH]c(=O)[nH]c1O` it is -21.1%; for `CCCCCC#CC(=O)O` it is -3.05%.
As for `O=C(O)Cc1ccccn1`, the growth inhibition was -29.4%.
To `CCCCCCCCCCCCCCCCCC(=O)NCCNC(=O)CCCCCCCCCCCCCCCCC` belongs -5.7%; to `C=CCc1cc(OC)c(O)c(OC)c1`, 1.95%; to `C/C(=N\N=C(/C)c1cccc([N+](=O)[O-])c1)c1cccc([N+](=O)[O-])c1`, -5.75%.
For the molecule `CCOC(=O)CNC`, the growth inhibition was 3.55%.
To `CCC(=O)C1C(=O)c2ccccc2C1=O` belongs 20.9%; to `Cc1cc(C(=O)NN)c(C#N)c(=O)[nH]1`, 2.2%.
